AI-2 QS modul – Vibrio harveyi AI-2 quorum sensing modulators, primary screen, JMH597 strain, luminescence/OD600 ratio; Vibrio harveyi JMH597 AI-2 luminescence/OD600 ratio, 9 h; stronger effect = lower value; strain lacks LuxN and CqsS sensors; 0 = neutral-control median; activity change, % at 7.5 µM; 0.4% of 300,000 active; AID 2094, 2009; in the data active = activity change below about -75%, passing the limit was not always enough;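 also: luminescence divided by OD600 gain over 9 h not by final OD600 alone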
NTR1 agonist – agonists of human NTR1, primary screen, imaging, U2OS cells, beta-arrestin-GFP, high content; Neurotensin receptor type 1 (Homo sapiens), P30989; NTR1-U2OS beta-arrestin-GFP spot imaging, agonist mode; activation, % at 20 µM; 0.17% of 330,000 active; AID 493036, 2011;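 active = activation at or above 40% of the spot to cytoplasm intensity ratio, with at least 20 cells analyzed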
Target sequence (P30989 whole entry, looked up): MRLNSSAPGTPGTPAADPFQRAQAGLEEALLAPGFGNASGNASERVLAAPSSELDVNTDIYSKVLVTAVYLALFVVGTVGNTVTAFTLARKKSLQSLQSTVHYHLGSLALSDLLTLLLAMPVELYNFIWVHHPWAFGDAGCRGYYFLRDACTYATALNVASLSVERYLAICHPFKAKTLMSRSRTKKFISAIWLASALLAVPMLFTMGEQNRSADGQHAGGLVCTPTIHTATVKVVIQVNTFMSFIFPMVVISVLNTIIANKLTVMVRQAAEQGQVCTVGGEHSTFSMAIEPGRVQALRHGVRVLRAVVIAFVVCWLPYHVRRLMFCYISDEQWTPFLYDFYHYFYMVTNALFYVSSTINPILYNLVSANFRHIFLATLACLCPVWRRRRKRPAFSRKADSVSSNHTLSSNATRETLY
Mot1-301 SUMO – yeast Mot1-301 growth rescue at high temperature, primary screen, SUMOylation pathway inhibitor project, S. cerevisiae, ATP luminescence, 38.5C | AID 2716, 2010 | S. cerevisiae Mot1-301 growth rescue; percent above DMSO median, 100 means doubled | growth rescue, % at 18.8 µM | 1% of 320,000 active;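 active = every valid replicate shows activation above 250% relative to neutral control wells; inactive = the rest, any valid replicate at or below 250%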
Cardio protect – cardioprotection against H2O2-induced cell death, primary screen, uHTS, H9c2 cells, ATPLite luminescence; H9c2 cardiomyocytes, H2O2 injury protection, 2 h; protection from H2O2 cell death, % at 20 µM; 0.63% of 360,000 active;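 active = compounds giving at least 50% protection of heart cells from peroxide-induced death in the single-dose screen, raw or plate-pattern-corrected value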
NR3A LBD binder – binders of NR3A ligand-binding domain, primary screen, biophysical, differential scanning fluorimetry, uHTS; NR3A LBD differential scanning fluorimetry, Tm shift; 0% = protein alone, 100% = glycine-bound protein; Tm shift relative to glycine control, % at 25 µM; 2.5% of 340,000 active;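 active = melting temperature shift of at least 10% of the positive control shift, at one fixed dose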
AHR activator – AHR activators, primary screen, cell-based, luminescence, luciferase reporter, human; Aryl hydrocarbon receptor (Homo sapiens), P35869; activation, % at 5 µM; AHR-responsive luciferase reporter cells; 2.5% of 320,000 active; in the data active = activation above about 47%
Hits are given with their value. Hits are enriched below; roughly 6.2% of the tested compounds scored in any of these assays.

Results for O=[N+]([O-])c1ccc2nc(NS(=O)(=O)c3ccc(Cl)cc3)sc2c1 ?
AI-2 QS modul: inactive; NTR1 agonist: inactive; Mot1-301 SUMO: inactive; Cardio protect: inactive; NR3A LBD binder: 18; AHR activator: inactive

What do the screens show for `CC1Cc2ccccc2N1C(=O)CSc1nnnn1Cc1ccccc1` (stereo unspecified)?
AI-2 QS modul: inactive; NTR1 agonist: inactive; Mot1-301 SUMO: inactive; Cardio protect: inactive; NR3A LBD binder: inactive; AHR activator: 48

What do the screens show for `Cc1ccc(C(=O)c2oc3ccccc3c2NC(=O)c2cc(-c3ccccc3O)n[nH]2)cc1`?
AI-2 QS modul: inactive; NTR1 agonist: inactive; Mot1-301 SUMO: inactive; Cardio protect: inactive; NR3A LBD binder: 31; AHR activator: 51

What do the screens show for `O=C(/C=C\Nc1ccccc1Br)c1ccc2c(c1)OCO2`?
AI-2 QS modul: inactive; NTR1 agonist: inactive; Mot1-301 SUMO: inactive; Cardio protect: inactive; NR3A LBD binder: 36; AHR activator: inactive

What do the screens show for `Cc1[nH]nc(-c2ccc(O)cc2O)c1-c1nc2ccccc2s1`?
AI-2 QS modul: inactive; NTR1 agonist: inactive; Mot1-301 SUMO: inactive; Cardio protect: inactive; NR3A LBD binder: inactive; AHR activator: 73

How did COc1ccccc1OCCSc1nc2ccc([N+](=O)[O-])cc2s1 do in these assays?
AI-2 QS modul: inactive; NTR1 agonist: inactive; Mot1-301 SUMO: inactive; Cardio protect: inactive; NR3A LBD binder: inactive; AHR activator: inactive

What do the screens show for `COc1cc(C)ccc1OCCOc1c(C)cc(Cl)cc1Cl`?
AI-2 QS modul: inactive; NTR1 agonist: inactive; Mot1-301 SUMO: inactive; Cardio protect: inactive; NR3A LBD binder: 10; AHR activator: inactive

How did O=C(CCC(=O)N1CCN(C2CCCC2)CC1)Nc1nnc(C(F)(F)F)s1 do in these assays?
AI-2 QS modul: inactive; NTR1 agonist: inactive; Cardio protect: inactive; NR3A LBD binder: inactive; AHR activator: inactive

Results for Cc1ccc(S(=O)(=O)NCCC(=O)Nc2ccc(Cl)c(Cl)c2)cc1C ?
AI-2 QS modul: inactive; NTR1 agonist: inactive; Mot1-301 SUMO: inactive; Cardio protect: inactive; NR3A LBD binder: 13; AHR activator: inactive

What do the screens show for `CCCCOC(=O)C1=C(C)Nc2nnnn2C1c1ccc(OC)c(OC)c1OC` (stereo unspecified)?
AI-2 QS modul: inactive; NTR1 agonist: inactive; Mot1-301 SUMO: inactive; Cardio protect: inactive; NR3A LBD binder: inactive; AHR activator: inactive

How did O=C(NCCNc1ccc([N+](=O)[O-])cc1C(F)(F)F)c1ccccc1F do in these assays?
AI-2 QS modul: inactive; NTR1 agonist: inactive; Mot1-301 SUMO: inactive; Cardio protect: inactive; NR3A LBD binder: inactive; AHR activator: 59.3

What do the screens show for `Cc1cccn2cc(-c3c[nH]c4ccccc34)nc12`?
AI-2 QS modul: inactive; NTR1 agonist: inactive; Mot1-301 SUMO: inactive; Cardio protect: inactive; NR3A LBD binder: inactive; AHR activator: 58.7

What do the screens show for `CCOC(=O)c1cc(-c2cccc([N+](=O)[O-])c2)n[nH]1`?
AI-2 QS modul: inactive; NTR1 agonist: inactive; Mot1-301 SUMO: inactive; Cardio protect: inactive; NR3A LBD binder: 33.3; AHR activator: inactive

What do the screens show for `Cc1nc2ccc(S(=O)(=O)NC(C(=O)NCc3ccco3)C(C)C)cc2s1` (stereo unspecified)?
AI-2 QS modul: inactive; NTR1 agonist: inactive; Mot1-301 SUMO: 357; Cardio protect: inactive; NR3A LBD binder: inactive; AHR activator: inactive

What do the screens show for `NC(=S)NN=C1c2cc(Cl)ccc2-c2c1cc(Cl)cc2[N+](=O)[O-]`?
Cardio protect: inactive; NR3A LBD binder: 12

What do the screens show for `COC(=O)c1ccc(Cn2nc(C(F)(F)F)cc2C)cc1`?
AI-2 QS modul: inactive; NTR1 agonist: inactive; Mot1-301 SUMO: inactive; Cardio protect: inactive; NR3A LBD binder: 17; AHR activator: inactive

How did CCC(=O)N1CCc2cc(S(=O)(=O)CCC(=O)Nc3ccc(OC)cc3)ccc21 do in these assays?
AI-2 QS modul: inactive; NTR1 agonist: inactive; Mot1-301 SUMO: inactive; Cardio protect: inactive; NR3A LBD binder: inactive; AHR activator: inactive

How did CCn1c(SCC(=O)N(C)c2ccccc2)nc2c([nH]c3ccccc32)c1=O do in these assays?
AI-2 QS modul: inactive; NTR1 agonist: inactive; Mot1-301 SUMO: inactive; Cardio protect: inactive; NR3A LBD binder: inactive; AHR activator: 72

How did CN(C)S(=O)(=O)N1CCC(Oc2cccc(C(=O)NC3CCOC3)c2)CC1 (stereo unspecified) do in these assays?
AI-2 QS modul: inactive; NTR1 agonist: inactive; Mot1-301 SUMO: inactive; Cardio protect: inactive; NR3A LBD binder: inactive; AHR activator: inactive

What do the screens show for `COc1ccc(NC(=O)CSc2c3c(nc4ccccc24)CCCC3)c(OC)c1`?
AI-2 QS modul: inactive; NTR1 agonist: inactive; Mot1-301 SUMO: inactive; Cardio protect: inactive; NR3A LBD binder: inactive; AHR activator: inactive

How did Cn1c(=O)[nH]c(=O)c2c1nc(NCc1ccccc1)n2CC(O)c1ccccc1 (stereo unspecified) do in these assays?
AI-2 QS modul: inactive; NTR1 agonist: inactive; Mot1-301 SUMO: inactive; Cardio protect: inactive; NR3A LBD binder: 11.0; AHR activator: inactive

Results for Cc1c(C(=O)N(C)C(C)c2ccncn2)oc2c(F)cccc12 (stereo unspecified) ?
AI-2 QS modul: inactive; NTR1 agonist: inactive; Mot1-301 SUMO: inactive; Cardio protect: inactive; NR3A LBD binder: inactive; AHR activator: inactive

What do the screens show for `NS(=O)(=O)c1ccc(-c2c(-c3ccccc3)sc3ccccc23)cc1`?
NTR1 agonist: inactive; Mot1-301 SUMO: inactive; Cardio protect: inactive; NR3A LBD binder: inactive; AHR activator: inactive

What do the screens show for `C=CCNc1nc2cc(-c3ccc(C(=O)N4CCOCC4)cc3)sc2c(=O)n1C`?
Cardio protect: inactive

How did CCCNc1c(NC(=O)c2cccs2)c(=O)oc2ccccc12 do in these assays?
AI-2 QS modul: inactive; NTR1 agonist: inactive; Mot1-301 SUMO: inactive; Cardio protect: inactive; NR3A LBD binder: inactive; AHR activator: inactive

How did CCc1cccc(C)c1NC(=O)c1cc(=O)[nH]c2ccc(S(=O)(=O)N3CCOCC3)cc12 do in these assays?
NTR1 agonist: inactive; Mot1-301 SUMO: inactive; Cardio protect: inactive; NR3A LBD binder: inactive; AHR activator: inactive

What do the screens show for `CC(C)(C)c1ccc(C(=O)NCC(=O)OCC(=O)Nc2nc(-c3ccc(F)cc3)cs2)cc1`?
AI-2 QS modul: inactive; NTR1 agonist: inactive; Mot1-301 SUMO: inactive; Cardio protect: inactive; NR3A LBD binder: 10.2; AHR activator: inactive

Results for C[C@@H]1[C@H](O)C[C@@]23COC(=O)C2=CCCC3[C@@]1(C)CCC1COC(=O)C1 (stereo partly specified) ?
NTR1 agonist: inactive; Mot1-301 SUMO: inactive; Cardio protect: inactive; NR3A LBD binder: inactive; AHR activator: inactive

Screens as filed in PubChem.
